From PubChem BioAssay
Active and inactive are the calls of the source.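 The calls were made as follows, unless noted: active = compounds that lower survival of HCT116 colon cancer cells in the luminescence readout, no numeric limit stated; inactive = the rest.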 Starred links: 1 amine or outer side, 2 acyl side, 3 side chain; linkers in the order of their positions; H or OH if unused. Positions of bridges follow the written chain, without caps; N, C: chain ends. Non-standard residues stand in square brackets, D forms with d. Residues, ends and D or L forms follow the SMILES beside them. ξ: configuration not given here. *: point of attachment. ΔAla(3-NHCONH2) = NC(=O)NC=C(N)C(=O)O; X1 = NC1=NCCC(C(N[*:1])C(=O)[*:2])N1; hArg = N=C(N)NCCCC[C@H](N)C(=O)O; ξβ3hOrn = NCCCC(N)CC(=O)*; Dap = NC[CH](N)C(=O)O; Mpa = O=C(O)CCS

Columns and labels:
[1] = Wnt pathway potentiators raising nuclear beta-catenin – imaging, WNT3A-conditioned medium, mouse C2C12, NPC library, primary screen (AID 1117326; in the data active = nuclear beta-catenin stimulation mostly above about 4.2%, no sharp cut-off; inactive = mostly below about 10%; also: reference of the scale not given here); settings: stronger effect = higher value
[2] = stimulators of insulin release from INS-1E, primary screen, cell-based, 5 mM glucose, NPC library (AID 1117329;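 active = compound raises insulin release from rat beta cells at 5 mM glucose, no numeric limit stated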; also: reference of the scale not given here); settings: rat INS-1E insulin secretion, at 10 µM, stronger effect = higher value
[3] = growth inhibition of GSK3B-pretreated HCT116 cells – cell-based, CellTiter-Glo, 0.2 to 20 µM (AID 1117336;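 active = compounds lowering colon cancer cell viability after pretreatment blocking the GSK3B kinase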); settings: HCT116 viability after GSK3B inhibitor, at 20 µM, stronger effect = higher value
[4] = inhibition of endothelial tube formation, primary screen, imaging, VEGF stimulated, CD31 staining, tube area, NPC library (AID 1117340;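 active = compound that reduces growth-factor-driven endothelial tube area in a mixed cell culture, no cutoff stated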); settings: VEGF-stimulated ADSC/ECFC co-culture, at 10 µM, stronger effect = higher value
[5] = GLP1 release stimulators, primary, NCI-H716, NPC library (AID 1117341;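 active = compound raises GLP1 secretion from the human gut endocrine cells, with no numeric limit stated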; also: reference of the scale not given here); settings: NCI-H716 cells, at 10 µM, stronger effect = higher value
[6] = HCT116 colon cancer cell growth inhibition, primary screen, CellTiter-Glo luminescence, NPC library (AID 1117342); settings: at 20 µM (top of the series)
[7] = reduced SW480 viability measured with CellTiter-Glo, NPC library, primary (AID 1117343;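 active = compounds that lower viability of the colon cancer cells in the luminescence readout, with no numeric limit stated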); settings: CellTiter-Glo luminescence; at 20 µM (top of the series)
[8] = NPC library primary testing for decreased DLD-1 cell viability via CellTiter-Glo (AID 1117346;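 active = compounds that lower survival of DLD-1 colon cancer cells in the luminescence readout, no cutoff given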); settings: DLD-1 viability, CellTiter-Glo luminescence; at 20 µM (top of the series)

Structure (SMILES) | nuclear beta-catenin stimulation ([1]; at 10 µM) | nuclear beta-catenin stimulation ([1]; stimulation, at 2 µM) [%] | insulin secretion stimulation [2] | viability decrease [3] | tube area decrease [4] | GLP1 secretion stimulation [5] | inhibition of viability [6] | viability decrease (inhibition) [7] | viability decrease (inhibition) [8]
Nc1nc(-c2ccccc2)c(Br)c(=O)[nH]1 | 3.6% (inactive) | 2.1 | -0.7% (inactive) | -50.3% (inactive) | 17% (inactive) | 3.9% (inactive) | -10.9% (inactive) | 11.9% (inactive) | 0.7% (inactive)
N#CCC(=O)NN | 0.4% (inactive) | 2.7 | -0.7% (inactive) | 4.45% (inactive) | 0.1% (inactive) | -0.8% (inactive) | 1.9% (inactive) | 13.4% (inactive) | 4.5% (inactive)
CCCCCCCCCCCCCC(=O)OC(C)C | 1.2% (inactive) | -0.6 | 0.9% (inactive) | -8.2% (inactive) | -9.5% (inactive) | -0.1% (inactive) | 8.25% (inactive) | 7.7% (inactive) | 24.3% (inactive)
CCN(CC)S(=O)(=O)c1ccc(C(=O)O)cc1 | 1.6% (inactive) | 0.7 | -2.1% (inactive) | -8.6% (inactive) | 8.6% (inactive) | -3.2% (inactive) | -14.7% (inactive) | 40% (inactive) | 7.45% (inactive)
NCCCC(N)CC(=O)NCC1NC(=O)C(CO)NC(=O)C(N)CNC(=O)C(C2CCN=C(N)N2)NC(=O)C(=CNC(N)=O)NC1=O (stereo not drawn) (H-[Dap]S[Dap](ξβ3hOrn)[ΔAla(3-NHCONH2)][X1]; lactam 1-C; configuration not given here) | 0.2% (inactive) | 1.8 | -0.9% (inactive) | 3.9% (inactive) | -1% (inactive) | -1.3% (inactive) | -22.2% (inactive) | -3.4% (inactive) | -12% (inactive)
Nc1c(I)cc(I)c(C(=O)N(CCC(=O)O)c2ccccc2)c1I | 1.2% (inactive) | -0.2 | 1.9% (inactive) | -9.8% (inactive) | -5.2% (inactive) | -5.3% (inactive) | -9.4% (inactive) | 7.8% (active) | -9.8% (inactive)
CCCCCC(N)=O | 1.3% (inactive) | 2.1 | -1.1% (inactive) | -27.2% (inactive) | 8.8% (inactive) | 0.3% (inactive) | 2.8% (inactive) | 44.1% (inactive) | -11.8% (inactive)
Nc1ccc([N+](=O)[O-])c(C(F)(F)F)c1 | 0.5% (inactive) | -1 | 0.2% (inactive) | 13.2% (inactive) | 1.1% (inactive) | -0.8% (inactive) | 26.5% (inactive) | -16.7% (inactive) | 18.5% (inactive)
NC(=O)[C@@H]1CSSCCC(=O)N[C@@H](CCCCN=C(N)N)C(=O)NCC(=O)N[C@@H](CC(=O)O)C(=O)N[C@@H](Cc2c[nH]c3ccccc23)C(=O)N2CCC[C@H]2C(=O)N1 ([Mpa][hArg]GDWPC-NH2; disulfide 1-7) | 3.6% (inactive) | 5.8 | 3.95% (inactive) | 19.6% (inactive) | 79.4% (active) | -2.7% (inactive) | 9.3% (inactive) | 0.7% (inactive) | 0.2% (inactive)
O=C(c1ccccc1)c1ccccc1 | 0.7% (inactive) | 1.3 | -0.6% (inactive) | 8.9% (inactive) | -20.2% (inactive) | 2.4% (inactive) | 22.5% (inactive) | 21% (inactive) | 9.1% (inactive)
NC(CSCC(=O)O)C(=O)O (configuration not stated) | 0.1% (inactive) | 1.5 | -0.7% (inactive) | -2.5% (inactive) | 18.6% (inactive) | -2.3% (inactive) | 0.7% (inactive) | 0.9% (inactive) | -5.3% (inactive)
CC(=O)Nc1ccc(S(=O)(=O)Nc2cc(C)on2)cc1 | 1.7% (inactive) | 0.3 | 0.5% (inactive) | -7% (inactive) | -15.5% (inactive) | 0.1% (inactive) | 0.8% (inactive) | -14.4% (inactive) | 2% (inactive)
CCOc1ccc(S(=O)(=O)O)c2cccnc12 | -0.1% (inactive) | 0.5 | 6% (inactive) | -10.2% (inactive) | -5.5% (inactive) | -3.3% (inactive) | -0.3% (inactive) | 1.9% (inactive) | 0.1% (inactive)
